Cycloheximide cs: affects cycloheximide protein synthesis inhibition readout, counter-screen. max response, %. 12% of 300,000 active. cell reporter, cycloheximide protein synthesis inhibition counterscreen; in the data active = max response mostly above about 13%, no sharp cut-off; inactive = mostly below about 14%; note: read at 38.3 µM for the half of the compounds with a filed dose; 0% is about no effect
Shiga toxin inh: inhibitors of Shiga toxin in Vero cells; Vero cells, Shiga toxin protein synthesis inhibition reporter; inhibition, % at 38.7 µM; 9.2% of 290,000 active; AID 2315; in the data active = inhibition mostly above about 28%, no sharp cut-off; inactive = mostly below about 43%; note: 0% is about no effect
MARV entry inh: Marburg virus entry inhibition. Marburg virus pseudotyped entry inhibition, cell reporter. Potency, µM (top dose mostly 37.8 µM), for inactives: top-dose activity change, negative = inhibition, actives largely listed as inhibitors. 1.8% of 300,000 active. AID 540276; calls by dose curve; tested in HEK293 cells; note: potency is the fitted concentration of half-maximal effect; % is set by controls: 0 for no effect and ±100 for the full control effect
Lassa entry inh: inhibitors of Lassa virus binding or cell entry; Potency, µM (series often up to 37.9 µM), for the others: at the highest dose activity change, negative = inhibition, usual class: inhibitors; Lassa virus pseudotype entry inhibition, cell reporter; 1.2% of 300,000 active; calls by dose curve; tested in HEK293 cells; note: potency is the fitted concentration of half-maximal effect; % is set by controls: 0 for no effect and ±100 for the full control effect; nearly all actives have a fitted effect of over 50% in size
An asterisk follows results filed as active; ? = inconclusive; . = no result shown; + = active, no number; ! = a repeat was not active; [ ] = remark or other dose. Sampled rows, rich in hits. Any-hit rate of the full collection: about 12%.

SMILES	Cycloheximide cs	Shiga toxin inh	MARV entry inh	Lassa entry inh
Cc1ccc(NC(=S)NNC(=O)c2nn(C)cc2Cl)cc1	19.3*	14.6	21.0%[46.1 µM]	0.0%
Cc1cc(Cn2nnc(-c3ccc(Br)cc3)n2)cc(C)c1O	.	.	-18.5%	?
COc1cc(OC)c(N(C)S(=O)(=O)c2cccc(C(=O)OCC(=O)c3c[nH]c4ccccc34)c2)cc1Cl	-4.0	19.0	?	?
Cc1ccc(C(=O)c2oc3ccccc3c2NC(=O)c2cc(=O)c3cc(C)ccc3o2)cc1	.	.	3.6%[46.1 µM]	20.5%[46.1 µM]
CCCCOc1ccc(C(=O)N2CCN(CCc3ccccn3)CC2)cc1	.	.	-0.9%[46.1 µM]	-12.4%[46.1 µM]
O=C(NCc1ccccn1)Nc1ccccc1C(F)(F)F	14.5*	17.1	.	.
CCCCCn1c(N)c(-c2nc3ccccc3s2)c2c([N+](=O)[O-])nn(CC)c(=O)c21	-0.2	-9.2	2.91µM*	10.8%
CCC(C)(C)n1nnnc1C(c1ccncc1)N1CCN(c2cccc(OC)c2)CC1 (stereo not given)	-1.2	-2.4	?	-26.6%
CCc1ccccc1-n1ncc(C(=O)Nc2ccccc2OC)c1C	0.8	22.0	?	?
COc1cccc2cc(-c3nnc(Nc4ccccc4C)s3)c(=O)oc12	.	.	.	7.3%[46.1 µM]
CCN(c1ccccc1)S(=O)(=O)c1cccc(C(=O)Nc2ccc(C)cn2)c1	-1.5	17.4	.	.
O=C1CCCN1c1ccc(CNS(=O)(=O)c2ccc(F)cc2)cc1	13.6*	24.0	9.2%[46.1 µM]	?
O=c1c2ccccc2[nH]c(=S)n1CCCN1CCC(Cc2ccccc2)CC1	-4.2	-6.1	.	.
CCOC(=O)COc1c(Br)cc(/C=C2\SC(=O)N(CC(=O)N3CCCC3)C2=O)cc1OC	-5.2	-9.2	-13.9%	-25.4%
CCc1ccc(OCCSc2nc3ccccc3n2CC(=O)O)cc1	-1.6	-9.0	.	.
COc1ccccc1NC(=O)COC(=O)/C=C/c1ccc2c(c1)OCO2	52.0*	83.7*	28.1%[46.1 µM]	?
Cc1c(C(=O)O)cccc1-c1ccc(/C=N/Nc2ccc(Br)cc2)o1	106.1*	139.6*	18.3%	13.2%
CCOC(=O)CN1C(=O)S/C(=C/c2ccc(C)o2)C1=O	24.4*	46.5*	1.3%	23.7%
COc1ccc(C(=O)NC(=S)Nc2ccc(CN3CCOCC3)cc2)cc1	18.3	46.6*	-19.8%[14.2 µM]	?
O=C(Nc1cccc(Cl)c1)N1CCN(Cc2ccccc2)CC1	21.2*	41.3*	-1.1%	.
CCOc1ccc(C(=O)/C=C/c2ccc(SC)cc2)cc1	19.2	2.2	-11.3%	-3.1%
CCOC(=O)CN1C(=O)S/C(=C/c2cc(C)n(C)c2C)C1=O	.	.	-18.9%[46.1 µM]	?
CC(C)(C)NC(=O)Cn1nnc(-c2ccc(OCc3c(F)cccc3Cl)cc2)n1	12.7*	33.1	?	9.6%[46.1 µM]
COc1ccc(/C=C2\Oc3cc(OCC(=O)N4CC(O)C[C@H]4C(=O)O)ccc3C2=O)cc1OC (stereo not given in full)	-3.2	-2.3	.	.
O=C(Nc1cccc(Cl)c1)Nc1csc([N+](=O)[O-])c1	15.5*	46.2*	?	?
SMILES	Cycloheximide cs	Shiga toxin inh	MARV entry inh	Lassa entry inh
CC1=NN(S(=O)(=O)c2ccc(Cl)cc2Cl)C(=O)c2ccccc2O1	12.5*	1.5	-13.1%[46.1 µM]	?
Cc1ccc(/C=C(\NC(=O)c2ccccc2)C(=O)NCCc2ccccn2)o1	11.1*	23.9	-1.5%	1.7%
COc1ccc(S(=O)(=O)N2CCOCC2)cc1C(=O)Nc1cc(C)on1	-5.2	1.6	?	2.5%
O=C(N/N=C/c1cccc2nccnc12)c1ccncc1	2.4	-12.1	-0.9%[46.1 µM]	-0.1%[46.1 µM]
c1ccc(OCc2nc3ccccc3s2)cc1	61.3*	67.8*	?	?
CSCc1ccc(C(=O)NCc2ccc(F)cc2)cc1	3.2	-52.2	?	-29.6%
Cc1ccc(-c2nnn(CC(=O)N(c3ccccc3)C(C(=O)NCC3CCCO3)c3cccs3)n2)o1 (stereo not given)	-1.8	4.3	-17.5%[46.1 µM]	1.0%
Cc1ccc2c(c1)C(=O)c1ccccc1CS2=O (stereo not given)	5.6	20.2	0.8%	-2.3%
CCOC(=O)C1=C(O)/C(=C\c2cccs2)N=C1C	-1.3	-13.5	-4.3%	12.6%
O=C(COC(=O)Cc1ccc(Cl)cc1)Nc1ccc(OC(F)F)cc1	1.2	-9.0	-8.2%	19.6%
Cc1nc(N)sc1C(=O)N/N=C/c1c[nH]c2ccccc12	21.1*	37.9	2.91µM*	9.8%
CSc1ccc(-c2sc(Nc3ccccc3)n[n+]2-c2ccc(F)cc2)cc1	-0.9	7.6	.	.
CCc1c(C)nc(SCC(=O)c2ccc(C)c(C)c2)[nH]c1=O	19.4*	43.9	-9.8%	-6.4%
CCCCNC(=O)CCC(=O)Nc1ccc2nc(N3CCOCC3)cc(C)c2c1	12.7	-5.8	9.4%	2.1%
Cc1ccc(/C=N/Nc2cc(C)nc(NCc3ccccc3)n2)cc1	18.8*	29.4	?	?
O=C(N/N=C/c1ccccc1Br)c1ccc(CSc2cccc3cccnc23)cc1	12.4*	7.6	?	0.9%
O=C(CCC(=O)N1CCN(c2ccc(O)cc2)CC1)c1cccs1	30.5*	51.9*	.	.
CN(C)/C=N/NC(=O)c1ccccc1	4.4	31.0	9.7%[46.1 µM]	2.2%
COCCn1c(C)cc(C(=O)COC(=O)c2ccccc2Br)c1C	-2.6	-12.0	.	.
COc1ccc(S(=O)(=O)NCC2CCCN(C(=O)c3ccccc3)C2)cc1 (stereo not given)	6.8	28.7	.	.
O=C(O)COCc1nc2ccccc2s1	-3.0	-6.5	.	.
CCOC(=O)Oc1ccc2c(=O)c(Oc3cccc(C)c3)coc2c1	21.0*	23.7	1.9%	-7.8%
CC1(c2ccccc2)CC(c2ccccc2)=Nc2nonc2N1 (stereo not given)	-1.1	-13.3	1.9%	-9.8%
Cc1c(Br)c(C(=O)N2CCc3ccccc32)nn1C	91.4*	61.6*	-32.1%	6.7%
CCN1CCN(c2ncc(C(=O)Nc3ccccc3C(=O)OC)c3ccccc23)CC1	-2.3	-3.9	12.6µM*	?
SMILES	Cycloheximide cs	Shiga toxin inh	MARV entry inh	Lassa entry inh
CCCSc1nnc(-c2ccccc2N)c(=O)[nH]1	30.6	93.2*	11.4%	?
COc1ccc(-n2nc(C(=O)NCC(=O)N3CCN(C)CC3)c3ccccc3c2=O)cc1OC	-0.8	19.3	-12.3%	0.2%
Cc1cccc(NC(=S)Nc2ccc(N3CCOCC3)cc2)c1C	12.9*	12.6	?	0.3%
Cc1ccc(C(=O)NCC(c2ccc(Cl)cc2)N2CCCCC2)cc1 (stereo not given)	.	.	?	-0.8%[46.1 µM]
O=C(N/N=C\c1ccc(OC(=O)c2cccs2)cc1)c1ccc(Cl)cc1	-1.0	15.7	?	3.1%
CN(C)c1ccc(-c2cccc(C3CC=CC4C3C(=O)N(Cc3ccccc3)C4c3ccc(C(F)(F)F)cc3)c2)cc1 (stereo not given)	14.1*!	50.2	.	.
CC(C)N1CCC(=NNC(=O)c2cccs2)CC1	45.8*	113.6*	?	10.0%[46.1 µM]
OCCNCCCCOc1cccc(Br)c1	1.6	17.7	?	?
Clc1ccc(-c2cn3cccnc3n2)cc1Cl	25.9*	60.8	14.7%[46.1 µM]	?
Oc1ccc(/C=C/c2ccc3cccc(O)c3n2)cc1Br	50.3*	67.9*	.	.
c1ccc2sc(N3CCCN(Cc4nc(-c5cnccn5)no4)CC3)nc2c1	5.1	22.4	?	9.3%[46.1 µM]
O=C(/C(C=Nc1ccc(Br)cc1)=C(/O)c1ccco1)C(F)(F)F	41.7*	+	?	?
Cc1ccc(C(=O)CSc2nccn2-c2ccccc2)cc1	48.9*	143.3*	?	12.9%
O=C(/C=C/c1ccccc1)C1C(=O)c2ccccc2C1=O	33.2*	42.0*	8.6%	6.5%
CSc1ccc(/C=N\Nc2nncn2N)cc1	28.0*	76.4*	.	.
Cc1ccc(Cl)c(OC(=O)C2CSC3(C)CCC(=O)N23)c1 (stereo not given)	.	.	?	-10.0%
Cc1cc(NC(=O)Nc2nnc(N3CCCCC3)s2)ccc1Br	.	.	?	-10.8%[46.1 µM]
O=C(Nc1ccccc1SCC1CSc2nc3ccccc3c(=O)n21)c1cccc(Cl)c1 (stereo not given)	-5.0	8.0	?	2.51µM*
CCOC(=O)Cc1csc(NC(=O)c2cc3c(s2)CCCC3)n1	20.1	38.5	?	?
COc1ccccc1N1CCN(C(=O)CN2C(=O)C3CCCCC3C2=O)CC1 (stereo not given)	27.6*	77.0*	12.7%	3.2%

Screens deposited in PubChem BioAssay by National Center for Advancing Translational Sciences (NCATS).
